High-throughput results from PubChem.
An excerpt weighted towards active compounds, which were near 2.4% of everything screened.
Pol beta inh: blocks human DNA polymerase beta activity; hit rate 1.3% among 340,000; AID 485314; Pol beta primer extension/strand displacement, fluorescence kinetic; Potency, µM (doses to about 114 µM), for the others: top-dose activity change, negative = inhibition, usual class: inhibitors; further: on the % scale 0 is the no-effect control and ±100 the full control effect
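Pol beta (10 nM) was preincubated with compound for 15 min at room temperature. The reaction was then started with 50 nM substrate and read immediately and after a further 10 min at room temperature.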
Pol eta inh-1: blocks human DNA polymerase eta activity | Q9Y253 | recombinant Pol eta, fluorescent DNA replication assay | Potency, µM (series often up to 114 µM), for inactives: at the top dose activity change, negative = inhibition, most hits filed as inhibitors | hit rate 1.2% among 390,000 | AID 588591; further: on the % scale 0 is the no-effect control and ±100 the full control effect
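Pol eta at 10 nM preincubated with compounds 15 min at room temperature; reaction started with fluorescent substrate (50 nM final) and read kinetically at 0 and 10 min.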
WRN helicase inh-1: blocks human WRN helicase. WRN helicase unwinding, fluorescent forked duplex, kinetic. Potency, µM (series often up to 114 µM), without a hit: top-dose activity change, negative = inhibition, usual class: inhibitors. hit rate 0.46% among 360,000. Q14191; further: on the % scale 0 is the no-effect control and ±100 the full control effect; nearly all actives have a fitted effect of over 55% in size
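Fluorescence dequenching readout, ex 525 nm/em 598 nm, kinetic mode: forked duplex DNA (100 nM final) with adjacent fluorophore and quencher unwound by WRN (20 nM final) with 2 mM ATP. Compound preincubation 15 min, room temperature.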
Pol iota inh: DNA polymerase iota (human) inhibition; Potency, µM (series often up to 115 µM), for inactives: at the top dose activity, negative = inhibition, usual class: inhibitors; Q9UNA4; hit rate 1% among 390,000; Pol iota fluorescent replication assay, 10 min
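Fluorescent replication assay read twice, at 0 min and 10 min after adding 50 nM (final) substrate. Enzyme (10 nM) and compounds were first incubated 15 min at room temperature; enzyme-free buffer wells were negative controls.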
Pol kappa inh-1: blocks human DNA polymerase kappa activity; purified Pol kappa, fluorescent DNA synthesis assay, 10 min; hit rate 0.53% among 400,000; Q9UBT6; AID 588579; Potency, µM (series often up to 107 µM), for inactives: at the highest dose activity, negative = inhibition, most hits filed as inhibitors; further: on the % scale 0 is the no-effect control and ±100 the full control effect
Target sequence (Q9UBT6 whole entry, looked up): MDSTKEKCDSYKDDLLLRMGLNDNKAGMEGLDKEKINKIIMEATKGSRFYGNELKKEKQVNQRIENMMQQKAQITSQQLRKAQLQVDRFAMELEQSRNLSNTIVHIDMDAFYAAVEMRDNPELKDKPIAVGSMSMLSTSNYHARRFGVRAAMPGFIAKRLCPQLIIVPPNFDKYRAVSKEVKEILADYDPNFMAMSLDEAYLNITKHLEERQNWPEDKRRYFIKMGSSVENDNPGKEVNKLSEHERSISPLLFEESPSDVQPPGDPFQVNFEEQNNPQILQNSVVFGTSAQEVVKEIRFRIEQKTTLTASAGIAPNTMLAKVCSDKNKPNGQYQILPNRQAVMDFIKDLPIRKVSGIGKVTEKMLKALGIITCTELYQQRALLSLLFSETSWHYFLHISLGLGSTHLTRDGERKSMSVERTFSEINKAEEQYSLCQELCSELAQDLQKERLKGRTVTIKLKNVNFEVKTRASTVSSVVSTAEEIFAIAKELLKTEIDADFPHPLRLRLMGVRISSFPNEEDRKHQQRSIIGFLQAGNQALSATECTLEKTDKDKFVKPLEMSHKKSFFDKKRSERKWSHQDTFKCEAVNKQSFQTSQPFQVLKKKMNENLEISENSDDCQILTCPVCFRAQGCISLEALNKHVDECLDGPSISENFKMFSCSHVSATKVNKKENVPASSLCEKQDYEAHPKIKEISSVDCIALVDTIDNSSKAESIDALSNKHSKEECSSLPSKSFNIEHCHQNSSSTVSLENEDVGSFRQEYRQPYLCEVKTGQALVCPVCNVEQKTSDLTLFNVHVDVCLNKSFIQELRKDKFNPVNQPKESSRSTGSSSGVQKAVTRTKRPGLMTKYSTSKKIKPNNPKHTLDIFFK
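Activity was followed as the change in fluorescence between reads at 0 and 10 min after starting the reaction with 50 nM substrate. Beforehand, 10 nM polymerase had been preincubated with compound for 15 min at room temperature.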
FEN1 inh-1: blocks human flap endonuclease 1 | Recombinant FEN1 flap cleavage, fluorescence, 15 min | Potency, µM (series often up to 114 µM), without a hit: at the highest dose activity change, negative = inhibition, most hits filed as inhibitors | hit rate 0.35% among 390,000 | AID 588795; further: on the % scale 0 is the no-effect control and ±100 the full control effect; nearly all actives have a fitted effect of over 65% in size
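Reaction started by adding substrate (50 nM final) to 10 nM enzyme after 15 min room-temperature compound preincubation. Reads at 0 and 15 min, with data normalized and fitted to a four-parameter Hill equation.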
PGK validate: blocks T. brucei phosphoglycerate kinase; AID 686980; Potency, µM (series often up to 57.5 µM), for inactives: top-dose activity change, negative = inhibition, hits mostly inhibitors; shares compounds with Pol kappa inh-1; TbPGK coupled GAPDH assay, Kinase-Glo luminescence; hit rate 79% among 500; further: on the % scale 0 is the no-effect control and ±100 the full control effect; nearly all actives have a fitted effect of over 65% in size
Pol iota confirm: Human Pol iota inhibitor confirmatory assay. Potency, µM, most hits filed as inhibitors. Pol iota primer extension, TAMRA/BHQ fluorescence. shares compounds with Pol kappa inh-1. hit rate 77% among 1,500
Pol kappa inh-2: confirmation of human DNA polymerase kappa inhibitors; AID 720501; purified Pol-kappa, fluorescent strand-displacement substrate; hit rate 76% among 920; Potency, µM, usual class: inhibitors; shares compounds with Pol eta inh-1
Pol eta inh-2: confirmation of human DNA polymerase eta inhibitors | Potency, µM, hits mostly inhibitors | hit rate 64% among 2,600 | AID 720502 | Pol eta primer extension, TAMRA/BHQ fluorescence, 10 min | shares compounds with Pol eta inh-1
FEN1 inh-2: confirmation of human FEN1 inhibitors; FEN1 flap cleavage, TAMRA/BHQ2 fluorogenic DNA substrate; AID 720498; hit rate 79% among 880; Potency, µM, most hits filed as inhibitors; shares compounds with FEN1 inh-1; further: nearly all actives have a fitted effect of over 60% in size
WRN helicase inh-2: confirmation of human WRN helicase inhibitors; Potency, µM (highest dose often 57.1 µM), for inactives: at the top dose activity, negative = inhibition, usual class: inhibitors; WRN helicase DNA unwinding, fluorescence kinetic; shares compounds with WRN helicase inh-1; hit rate 63% among 610; further: nearly all actives have a fitted effect of over 65% in size
TO DNA binding: binds DNA, flagged in WRN inhibitor counterscreen. shares compounds with WRN helicase inh-1. thiazole orange DNA binding displacement, fluorescence. Potency, µM (doses to about 57.1 µM), for inactives: at the top dose activity change, negative = inhibition, actives largely listed as inhibitors. hit rate 10% among 610. AID 720499;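 further: drop in dye fluorescence marks compound binding to DNA; on the % scale 0 is the no-effect control and ±100 the full control effect; nearly all actives have a fitted effect of over 60% in size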
BLM counter: counter-screen for WRN helicase inhibitors: human BLM helicase inhibition. hit rate 60% among 610. shares compounds with WRN helicase inh-1. Potency, µM (doses to about 57.1 µM), inactives show at the highest dose activity change, negative = inhibition, most hits filed as inhibitors. Recombinant BLM helicase DNA unwinding, red fluorescence; further: nearly all actives have a fitted effect of over 60% in size
An asterisk follows results filed as active; i = inactive; ? = inconclusive; . = no result shown; [ ] = another dose, or the depositor's remark. The call rests on the fitted dose curve; in most records, active means well fitted curve in the direction sought with a large enough effect; inconclusive means small, poorly fitted or top-dose-only effect, or another doubt; inactive means no such curve, though single readings can be large; an effect the other way counts as inactive or inconclusive. Potency means the concentration at half of the fitted maximal effect.

SMILES	Pol beta inh	Pol eta inh-1	WRN helicase inh-1	Pol iota inh	Pol kappa inh-1	FEN1 inh-1	Pol iota confirm	Pol eta inh-2	WRN helicase inh-2	TO DNA binding	BLM counter	others
Cc1ccc(C)c(NC(=O)CN(C)C(=O)c2cccc(-n3cccc3)c2)c1	.	5.01µM*	50.1µM*	8.91µM*	39.8µM*	-18.3%	16.8*	26.9*	21.5µM*	-2.4%	10.8µM*
O=C(O)c1ccc2nc(-c3cc4cccc(O)c4oc3=O)[nH]c2c1	8.91µM*	.	.	?	?	28.2µM*	23.8*	21.3*	10.8µM*	19.2µM*	3.04µM*	Pol kappa inh-2=26.7*;FEN1 inh-2=42.6*
COc1cc(/C=C2\SC(=O)N(c3ccc(O)cc3)C2=O)cc(OC)c1OC	-20.3%	-3.4%	-3.8%	4.3%	3.2%	11.5%	.	.	.	.	.
CCOC(=O)C1CCCN(C(=O)c2cc(-c3ccco3)nc3ccccc23)C1 (stereo unspecified)	.	3.16µM*	31.6µM*	3.55µM*	22.4µM*	56.2µM*	18.9*	19*	13.6µM*	?	1.71µM*	PGK validate=10.3µM*;Pol kappa inh-2=9.47*
O=C(NCc1cccs1)c1ccc2c(=O)n3nc(Nc4ccccc4)sc3nc2c1	?	?	.	-11.0%	-4.7%[60.1 µM]	12.2%	?	.	19.2µM*	158.3%	3.41µM*
O=C(CCCN1C(=O)/C(=C/c2ccco2)SC1=S)Nc1ccccc1C(=O)O	-121.9%	11.2µM*	31.6µM*	22.4µM*	?	?	33.6*	19*	19.2µM*	-14.6%	24.1µM*	Pol kappa inh-2=8.44*
CCCCn1nc(NC(=O)c2cccc(Cl)c2)c2cc3cccc(C)c3nc21	1.0%	.	.	4.0%	-13.7%	23.3%	.	.	.	.	.
CC(=O)C(Sc1nc(-c2ccccc2Cl)nc2c1c(=O)n(C)c(=O)n2C)C(=O)N(C)C (stereo unspecified)	18.5%	-13.6%	.	7.1%	-8.8%[60.1 µM]	-13.0%	.	.	.	.	.
COc1ccc(CN2CC[C@H]3C=CC[C@@H](C(=O)N4CCN(c5ccccc5)CC4)[C@H]3C2=O)cc1OC	.	.	.	11.1%	13.7%	-14.1%	.	.	.	.	.
COc1cc2c(cc1OC)C(C(C(=O)N(CCc1ccc(OC)c(OC)c1OC)CCc1ccc(OC)c(OC)c1OC)c1ccccc1)=NCC2 (stereo unspecified)	.	.	.	15.2%	?	-23.9%	.	.	.	.	.
C1=Cc2ccccc2/C1=C\c1ccc(/C=C2\C=Cc3ccccc32)cc1	.	.	.	-1.7%	-12.0%	14.2%	.	.	.	.	.
CC1=C(C)C(=O)N(c2ccccn2)C1=O	9.4%	-12.8%	0.2%	8.9%	-1.0%	7.7%	.	.	.	.	.
O=C(N/N=C/c1ccncc1)c1cccc(S(=O)(=O)Nc2ccc(Cl)cc2)c1	?	50.1µM*	22.4µM*	28.2µM*	28.2µM*	?	47.4*	67.5*	13.6µM*	30.6%	12.1µM*	FEN1 inh-2=67.5*
O=C(O)CCCNc1cc(N2CCN(C(=O)c3ccco3)CC2)c2noc3c2c1C(=O)c1ccccc1-3	15.8µM*	10µM*	44.7µM*	31.6µM*	31.6µM*	?	26.7*	9.53*	13.6µM*	294.9%	19.2µM*	Pol kappa inh-2=?;FEN1 inh-2=26.9*
O=c1ccn([C@@H]2O[C@H](COP(=O)(O)O)[C@@H](O)[C@H]2O)c(=O)[nH]1	.	.	.	.	7.3%[19.4 µM]	.	.	.	.	.	.
COc1ccc(-n2c(=O)c3ccccc3n(Cc3ccccc3C)c2=O)c(OC)c1	17.6%	-3.0%	.	-20.3%	-0.8%	-23.4%	.	.	.	.	.
Cc1ccc(Cl)cc1N(C)C(=O)c1cc2ccc3cccnc3c2[nH]1	8.4%	10.8%	.	?	-12.0%	0.2%	.	.	.	.	.
O=C(NCc1cccs1)c1ccc(Cn2c(SCc3cccc(F)c3)nc3cccnc32)cc1	-1.3%	-2.3%	.	-0.1%	-15.3%	-9.9%	.	.	.	.	.
Cc1ccc(CNC(=O)CSc2nc3ccsc3c(=O)n2-c2ccc(Br)cc2)cc1	43.1%	-0.3%	.	11.8%	-4.2%[60.1 µM]	-8.9%	.	.	.	.	.
Cc1cccc(CNc2ncncc2-c2ccccc2CN(C)C)c1	.	.	.	.	-4.3%[60.1 µM]	.	.	.	.	.	.
Cc1cc2c(cc3c(SCc4ccccc4Cl)nnc(C)n32)o1	5.6%	-25.1%	.	7.9%	-5.6%	-20.4%	.	.	.	.	.
O=C(COc1ccc(/C=N/NC(=O)c2ccccc2O)cc1)Nc1ccc([N+](=O)[O-])cc1	-10.8%	?	16.8µM*	?	9.0%	3.0%	33.6*	60.1*	10.8µM*	?	4.82µM*
CC1(C)CCCN(C(=O)c2coc(=O)c(Br)c2)C1	0.447µM*	0.891µM*	17.8µM*	10µM*	14.1µM*	56.2µM*	.	.	1.92µM*	?	0.482µM*	PGK validate=0.819µM*
Cn1cnc([N+](=O)[O-])c1S(=O)(=O)c1ccc(Cl)cc1	34.8%	-7.8%	?	66.2%	-7.1%	-8.8%	.	.	-19.3%	-4.7%	-16.4%
Cc1ccc(-c2nc3c(c(SCC(=O)Nc4cccc(C(=O)O)c4)n2)Cc2cccc(C)c2O3)cc1	1.78µM*	.	.	?	?	?	8.44*	84.9*	2.15µM*	2.71µM*	0.857µM*	Pol kappa inh-2=3.77*
OC(Cc1ccc2ccccc2n1)c1c(Cl)cccc1Cl (stereo unspecified)	.	.	.	18.0%	6.7%	12.4%	.	.	.	.	.
